From the supplement of paper PMC4466140

Target: AgAbp1
Test: SPOT peptide array binding signal intensity (averaged, normalized) (arbitrary units (background-subtracted, floor 0; scale differs between SH3 domains)); higher = stronger binding of the SH3 domain to the peptide
Outline: (§1)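 GST-fused SH3 domains, from four yeast species, were produced in E. coli BL21(DE3) and captured on glutathione Sepharose. Membranes of cellulose carrying synthetic 15-mer peptides, in which cysteines had been replaced by serines, were exposed to each domain at 10 μg/ml overnight at 4°C in TBS-based blocking buffer. After anti-GST antibody, an HRP anti-mouse secondary and luminol, spots were imaged and quantified using Genespotter. Binding signal is normalized and background-subtracted spot intensity, averaged over replicates, in arbitrary units that differ between domains.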

Binder | SPOT peptide array binding signal intensity
MPAPPPPPPPPPGAF | ≤ 0
HAPPLPPTAPPPPSL | ≤ 0

Target: AgBbc1
Test: as above
Outline: as §1

Binder | SPOT peptide array binding signal intensity
MPAPPPPPPPPPGAF | 3.81e-06
HAPPLPPTAPPPPSL | ≤ 0

Target: AgBem1-D1
Test: as above
Outline: as §1

Binder | SPOT peptide array binding signal intensity
MPAPPPPPPPPPGAF | ≤ 0
HAPPLPPTAPPPPSL | ≤ 0

Target: AgBzz1-D1
Test: as above
Outline: as §1

Binder | SPOT peptide array binding signal intensity
MPAPPPPPPPPPGAF | ≤ 0
HAPPLPPTAPPPPSL | ≤ 0

Target: AgBzz1-D2
Test: as above
Outline: as §1

Binder | SPOT peptide array binding signal intensity
MPAPPPPPPPPPGAF | 19.5
HAPPLPPTAPPPPSL | ≤ 0

Target: AgCyk3
Test: as above
Outline: as §1

Binder | SPOT peptide array binding signal intensity
MPAPPPPPPPPPGAF | ≤ 0
HAPPLPPTAPPPPSL | ≤ 0

Target: AgFus1
Test: as above
Outline: as §1

Binder | SPOT peptide array binding signal intensity
MPAPPPPPPPPPGAF | ≤ 0
HAPPLPPTAPPPPSL | ≤ 0

Target: AgHof1
Test: as above
Outline: as §1

Binder | SPOT peptide array binding signal intensity
MPAPPPPPPPPPGAF | 51.2
HAPPLPPTAPPPPSL | 26.5

Target: AgHse1
Test: as above
Outline: as §1

Binder | SPOT peptide array binding signal intensity
MPAPPPPPPPPPGAF | ≤ 0
HAPPLPPTAPPPPSL | ≤ 0

Target: AgLsb1
Test: as above
Outline: as §1

Binder | SPOT peptide array binding signal intensity
MPAPPPPPPPPPGAF | ≤ 0
HAPPLPPTAPPPPSL | ≤ 0

Target: AgLsb4
Test: as above
Outline: as §1

Binder | SPOT peptide array binding signal intensity
MPAPPPPPPPPPGAF | ≤ 0
HAPPLPPTAPPPPSL | ≤ 0

Target: AgMyo5
Test: as above
Outline: as §1

Binder | SPOT peptide array binding signal intensity
MPAPPPPPPPPPGAF | 822
HAPPLPPTAPPPPSL | 2230

Target: AgNbp2
Test: as above
Outline: as §1

Binder | SPOT peptide array binding signal intensity
MPAPPPPPPPPPGAF | ≤ 0
HAPPLPPTAPPPPSL | ≤ 0

Target: AgRvs167
Test: as above
Outline: as §1

Binder | SPOT peptide array binding signal intensity
MPAPPPPPPPPPGAF | ≤ 0
HAPPLPPTAPPPPSL | ≤ 0

Target: AgSho1
Test: as above
Outline: as §1

Binder | SPOT peptide array binding signal intensity
MPAPPPPPPPPPGAF | ≤ 0
HAPPLPPTAPPPPSL | ≤ 0

Target: AgSla1-D1-D2
Test: as above
Outline: as §1

Binder | SPOT peptide array binding signal intensity
MPAPPPPPPPPPGAF | ≤ 0
HAPPLPPTAPPPPSL | ≤ 0

Target: AgSla1-D3
Test: as above
Outline: as §1

Binder | SPOT peptide array binding signal intensity
MPAPPPPPPPPPGAF | 0.5
HAPPLPPTAPPPPSL | ≤ 0

Target: CaAbp1-D1
Test: as above
Outline: as §1

Binder | SPOT peptide array binding signal intensity
MPAPPPPPPPPPGAF | 18.5
HAPPLPPTAPPPPSL | ≤ 0

Target: CaAbp1-D2
Test: as above
Outline: as §1

Binder | SPOT peptide array binding signal intensity
MPAPPPPPPPPPGAF | ≤ 0
HAPPLPPTAPPPPSL | 2

Target: CaBbc1
Test: as above
Outline: as §1

Binder | SPOT peptide array binding signal intensity
MPAPPPPPPPPPGAF | 0.25
HAPPLPPTAPPPPSL | ≤ 0

Target: CaBem1-D1
Test: as above
Outline: as §1

Binder | SPOT peptide array binding signal intensity
MPAPPPPPPPPPGAF | 40
HAPPLPPTAPPPPSL | ≤ 0

Target: CaBzz1-D1
Test: as above
Outline: as §1

Binder | SPOT peptide array binding signal intensity
MPAPPPPPPPPPGAF | 970
HAPPLPPTAPPPPSL | 2

Target: CaBzz1-D2
Test: as above
Outline: as §1

Binder | SPOT peptide array binding signal intensity
MPAPPPPPPPPPGAF | 69.1
HAPPLPPTAPPPPSL | 6

Target: CaCyk3
Test: as above
Outline: as §1

Binder | SPOT peptide array binding signal intensity
MPAPPPPPPPPPGAF | ≤ 0
HAPPLPPTAPPPPSL | ≤ 0

Target: CaFus1
Test: as above
Outline: as §1

Binder | SPOT peptide array binding signal intensity
MPAPPPPPPPPPGAF | 33
HAPPLPPTAPPPPSL | ≤ 0

Target: CaHof1
Test: as above
Outline: as §1

Binder | SPOT peptide array binding signal intensity
MPAPPPPPPPPPGAF | ≤ 0
HAPPLPPTAPPPPSL | ≤ 0

Target: CaHse1
Test: as above
Outline: as §1

Binder | SPOT peptide array binding signal intensity
MPAPPPPPPPPPGAF | 4.62
HAPPLPPTAPPPPSL | 1.5

Target: CaLsb1
Test: as above
Outline: as §1

Binder | SPOT peptide array binding signal intensity
MPAPPPPPPPPPGAF | ≤ 0
HAPPLPPTAPPPPSL | ≤ 0

Target: CaLsb4
Test: as above
Outline: as §1

Binder | SPOT peptide array binding signal intensity
MPAPPPPPPPPPGAF | ≤ 0
HAPPLPPTAPPPPSL | ≤ 0

Target: CaMyo5
Test: as above
Outline: as §1

Binder | SPOT peptide array binding signal intensity
MPAPPPPPPPPPGAF | 66
HAPPLPPTAPPPPSL | 792

Target: CaNbp2
Test: as above
Outline: as §1

Binder | SPOT peptide array binding signal intensity
HAPPLPPTAPPPPSL | ≤ 0

Target: CaRvs167
Test: as above
Outline: as §1

Binder | SPOT peptide array binding signal intensity
HAPPLPPTAPPPPSL | ≤ 0

Target: CaRvs167-3
Test: as above
Outline: as §1

Binder | SPOT peptide array binding signal intensity
HAPPLPPTAPPPPSL | ≤ 0

Target: CaSho1
Test: as above
Outline: as §1

Binder | SPOT peptide array binding signal intensity
HAPPLPPTAPPPPSL | ≤ 0

Target: CaSla1-D1-D2
Test: as above
Outline: as §1

Binder | SPOT peptide array binding signal intensity
HAPPLPPTAPPPPSL | ≤ 0

Target: CaSla1-D3
Test: as above
Outline: as §1

Binder | SPOT peptide array binding signal intensity
HAPPLPPTAPPPPSL | ≤ 0

Target: ScAbp1
Test: as above
Outline: as §1

Binder | SPOT peptide array binding signal intensity
HAPPLPPTAPPPPSL | ≤ 0

Target: ScBbc1
Test: as above
Outline: as §1

Binder | SPOT peptide array binding signal intensity
HAPPLPPTAPPPPSL | ≤ 0

Target: ScBem1-D1
Test: as above
Outline: as §1

Binder | SPOT peptide array binding signal intensity
HAPPLPPTAPPPPSL | ≤ 0

Target: ScBzz1-D1
Test: as above
Outline: as §1

Binder | SPOT peptide array binding signal intensity
HAPPLPPTAPPPPSL | ≤ 0

Target: ScBzz1-D2
Test: as above
Outline: as §1

Binder | SPOT peptide array binding signal intensity
HAPPLPPTAPPPPSL | ≤ 0

Target: ScCyk3
Test: as above
Outline: as §1

Binder | SPOT peptide array binding signal intensity
HAPPLPPTAPPPPSL | ≤ 0

Target: ScFus1
Test: as above
Outline: as §1

Binder | SPOT peptide array binding signal intensity
HAPPLPPTAPPPPSL | ≤ 0

Target: ScHof1
Test: as above
Outline: as §1

Binder | SPOT peptide array binding signal intensity
HAPPLPPTAPPPPSL | 40.5

Target: ScHse1
Test: as above
Outline: as §1

Binder | SPOT peptide array binding signal intensity
HAPPLPPTAPPPPSL | ≤ 0

Target: ScLsb1
Test: as above
Outline: as §1

Binder | SPOT peptide array binding signal intensity
HAPPLPPTAPPPPSL | ≤ 0

Target: ScLsb2
Test: as above
Outline: as §1

Binder | SPOT peptide array binding signal intensity
HAPPLPPTAPPPPSL | ≤ 0

Target: ScLsb3
Test: as above
Outline: as §1

Binder | SPOT peptide array binding signal intensity
HAPPLPPTAPPPPSL | ≤ 0

Target: ScLsb4
Test: as above
Outline: as §1

Binder | SPOT peptide array binding signal intensity
HAPPLPPTAPPPPSL | ≤ 0

Target: ScMyo3
Test: as above
Outline: as §1

Binder | SPOT peptide array binding signal intensity
HAPPLPPTAPPPPSL | 1750

Target: ScMyo5
Test: as above
Outline: as §1

Binder | SPOT peptide array binding signal intensity
HAPPLPPTAPPPPSL | 2000

Target: ScNbp2
Test: as above
Outline: as §1

Binder | SPOT peptide array binding signal intensity
HAPPLPPTAPPPPSL | ≤ 0

Target: ScPex13
Test: as above
Outline: as §1

Binder | SPOT peptide array binding signal intensity
HAPPLPPTAPPPPSL | ≤ 0

Target: ScRvs167
Test: as above
Outline: as §1

Binder | SPOT peptide array binding signal intensity
HAPPLPPTAPPPPSL | ≤ 0

Target: ScSho1
Test: as above
Outline: as §1

Binder | SPOT peptide array binding signal intensity
HAPPLPPTAPPPPSL | ≤ 0

Target: ScSla1-D1-D2
Test: as above
Outline: as §1

Binder | SPOT peptide array binding signal intensity
HAPPLPPTAPPPPSL | ≤ 0

Target: ScSla1-D3
Test: as above
Outline: as §1

Binder | SPOT peptide array binding signal intensity
HAPPLPPTAPPPPSL | 1.75

Target: SpAbp1-D1
Test: as above
Outline: as §1

Binder | SPOT peptide array binding signal intensity
HAPPLPPTAPPPPSL | ≤ 0

Target: SpBbc1
Test: as above
Outline: as §1

Binder | SPOT peptide array binding signal intensity
HAPPLPPTAPPPPSL | 1.5

Target: SpBzz1-D1
Test: as above
Outline: as §1

Binder | SPOT peptide array binding signal intensity
HAPPLPPTAPPPPSL | 148

Target: SpBzz1-D2
Test: as above
Outline: as §1

Binder | SPOT peptide array binding signal intensity
HAPPLPPTAPPPPSL | ≤ 0

Target: SpCyk3
Test: as above
Outline: as §1

Binder | SPOT peptide array binding signal intensity
HAPPLPPTAPPPPSL | ≤ 0

Target: SpHof1
Test: as above
Outline: as §1

Binder | SPOT peptide array binding signal intensity
HAPPLPPTAPPPPSL | ≤ 0

Target: SpHof1-2
Test: as above
Outline: as §1

Binder | SPOT peptide array binding signal intensity
HAPPLPPTAPPPPSL | ≤ 0

Target: SpHof1-3
Test: as above
Outline: as §1

Binder | SPOT peptide array binding signal intensity
HAPPLPPTAPPPPSL | ≤ 0

Target: SpHse1
Test: as above
Outline: as §1

Binder | SPOT peptide array binding signal intensity
HAPPLPPTAPPPPSL | ≤ 0

Target: SpLsb1
Test: as above
Outline: as §1

Binder | SPOT peptide array binding signal intensity
HAPPLPPTAPPPPSL | ≤ 0

Target: SpLsb4
Test: as above
Outline: as §1

Binder | SPOT peptide array binding signal intensity
HAPPLPPTAPPPPSL | ≤ 0

Target: SpMyo1
Test: as above
Outline: as §1

Binder | SPOT peptide array binding signal intensity
HAPPLPPTAPPPPSL | 1320

Target: SpNbp2
Test: as above
Outline: as §1

Binder | SPOT peptide array binding signal intensity
HAPPLPPTAPPPPSL | ≤ 0

Target: SpPex13
Test: as above
Outline: as §1

Binder | SPOT peptide array binding signal intensity
HAPPLPPTAPPPPSL | ≤ 0

Target: SpRvs167
Test: as above
Outline: as §1

Binder | SPOT peptide array binding signal intensity
HAPPLPPTAPPPPSL | 2.67

Target: SpSla1-D1-D2
Test: as above
Outline: as §1

Binder | SPOT peptide array binding signal intensity
HAPPLPPTAPPPPSL | 7

Target: SpSla1-D3
Test: as above
Outline: as §1

Binder | SPOT peptide array binding signal intensity
HAPPLPPTAPPPPSL | ≤ 0
